Where “and” joins values, the source holds several entries; their conditions need not be identical. Equal values may be shown once. Records with an inconclusive call do not appear. Values without a mark were called inactive. Calls of active or inactive are those of the source. The call rests on the fitted dose curve; in most records, active means well fitted inhibition curve with a large enough effect; inconclusive means small, poorly fitted or top-dose-only effect; inactive means no such curve, though single readings can be large or run the other way.
What follows are compounds tested against Cruzipain (Trypanosoma cruzi) (UniProt P25779) (assay: Confirmation qHTS Assay for Inhibitors of Cruzain). Conditions: purified cruzain, Z-FR-AMC fluorescence, 0.01% Triton.
Cruzipain (Trypanosoma cruzi), sequence (P25779 123-467 limits assumed): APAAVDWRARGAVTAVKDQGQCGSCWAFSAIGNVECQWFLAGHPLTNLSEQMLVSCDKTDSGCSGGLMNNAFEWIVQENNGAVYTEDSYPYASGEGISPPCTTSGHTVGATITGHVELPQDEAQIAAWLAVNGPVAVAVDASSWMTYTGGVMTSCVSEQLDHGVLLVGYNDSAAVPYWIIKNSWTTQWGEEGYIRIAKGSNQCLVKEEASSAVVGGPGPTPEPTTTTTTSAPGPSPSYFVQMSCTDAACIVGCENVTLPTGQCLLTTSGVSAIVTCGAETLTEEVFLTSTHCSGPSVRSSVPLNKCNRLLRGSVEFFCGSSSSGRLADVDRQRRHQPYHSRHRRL
Method in brief: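 Reaction progress from the 60 s rise in AMC fluorescence (ex 360, em 450 nm) after adding 2 uM Z-FR-AMC. Before this, 1.5 nM cruzain sat 15 min at room temperature with compound in pH 5.5 acetate buffer with 5 mM DTT and 0.01% Triton X-100.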
Further: nearly all actives have a fitted effect of over 40% in size.
Potency means the concentration at half of the fitted maximal effect.
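Wherever activity change, negative = inhibition is given: plate controls were uninhibited enzyme control for no effect and buffer wells lacking enzyme for full effect.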

Question: Which activity change, negative = inhibition does the source give for `Cc1ccc2[nH]c(=O)c(CN(CCO)Cc3nnnn3Cc3ccccc3)cc2c1` here?
Answer: -1.03%

Question: `COc1ccccc1C(=O)NCC(=O)OCC(=O)c1cccc2ccccc12` was tested. Which Potency did it give?
Answer: 31.6 µM (active)

Question: With `CCCN(CCC)c1nc(N)nc(C#N)n1` as the compound, how does the Potency read?
Answer: 2.51 µM (active)

Question: For `O=C(Nc1cc(C(F)(F)F)ccc1Cl)C(O)Cc1ccccc1` (stereo not drawn), which activity change, negative = inhibition is on record?
Answer: -18.4%

Question: Which activity change, negative = inhibition does the source give for `O=C(Nc1ccc(O)c(-c2nc3ccccc3o2)c1)C1(c2ccc([N+](=O)[O-])cc2)CCCC1` here?
Answer: -1.92%

Question: For `CC(C)N(CCC(=O)c1ccc2ccccc2c1)Cc1ccccc1`, which Potency is on record?
Answer: 31.6 µM (active)

Question: `COc1ccc(N=Cc2nc(-c3ccccc3)oc2OC(=O)c2ccccc2)cc1` was tested. Which activity change, negative = inhibition did it give?
Answer: -22%

Question: Which Potency does the source give for `CC(C)C[C@H](NC(=O)[C@@H]1O[C@H]1C(=O)O)C(=O)NCCCCN=C(N)N` here?
Answer: 0.112 µM (active)

Question: With `Cc1cc(=O)oc2cc(OCC(=O)N3CCOCC3)ccc12` as the compound, how does the Potency read?
Answer: 8.91 µM (active)

Question: How did the Potency turn out when `CN(C)c1ccc(C(=O)NCC(=O)OC(C(=O)Nc2cc(C(F)(F)F)ccc2Cl)c2ccccc2)cc1` (stereo not drawn) was run?
Answer: 14.1 µM (active)

Question: For `COc1nc(C#N)nc(N2CCCCC2)n1`, which Potency is on record?
Answer: 2.82 µM (active)

Question: With `CC(C)COC(=O)c1nnsc1NC(=O)Nc1ccccc1` as the compound, how does the activity change, negative = inhibition read?
Answer: -3.71%

Question: Which Potency does the source give for `Cc1cccc(C)c1OCCCn1c(CCNC(=O)C2CCCCC2)nc2ccccc21` here?
Answer: 1.26 µM (active) and 1.58 µM (active)

Question: `COc1ccc(C)cc1NC(=O)C(OC(=O)CNC(=O)c1ccccc1)c1ccccc1` (stereo not drawn) was tested. Which Potency did it give?
Answer: 8.91 µM (active)

Question: Which activity change, negative = inhibition does the source give for `COc1ccc(S(=O)(=O)NC2CCN(C#N)CC2)cc1` here?
Answer: -4.94%

Question: For `COc1ccc2cc3cc(C(=O)NCCCN4CCOCC4)oc3nc2c1`, which activity change, negative = inhibition is on record?
Answer: -114%

Question: With `CCCCNC(=O)Cn1c(SCc2cccc(F)c2)nc2ccncc21` as the compound, how does the activity change, negative = inhibition read?
Answer: -27.5%

Question: Which activity change, negative = inhibition does the source give for `NNC(=O)C(C(=O)OCc1ccccc1)c1ccccc1` (stereo not drawn) here?
Answer: -1.2%

Question: For `CCn1cnc2c(Nc3cc(F)cc(F)c3)nc(C#N)nc21`, which Potency is on record?
Answer: 0.01 µM (active)

Question: Which activity change, negative = inhibition does the source give for `CCc1ccc2[nH]c(=O)c(CN(Cc3ccco3)Cc3nnnn3Cc3ccco3)cc2c1` here?
Answer: -11.7%

Question: With `O=C(CNC(=O)c1ccccc1Cl)OC(C(=O)Nc1cc(C(F)(F)F)ccc1Cl)c1ccccc1` (stereo not drawn) as the compound, how does the Potency read?
Answer: 8.91 µM (active)

Question: For `CCCCNC(=O)Cn1c(SCc2ccccc2C)nc2ccncc21`, which activity change, negative = inhibition is on record?
Answer: -24.9%

Question: `O=C(CCN1C(=O)/C(=C/C=C/c2ccccc2)SC1=S)Nc1nccs1` was tested. Which activity change, negative = inhibition did it give?
Answer: 1.52%

Question: Which Potency does the source give for `N#Cc1nc(N2CCOCC2)nc(N2CCOCC2)n1` here?
Answer: 3.55 µM (active) and 5.01 µM (active)

Question: `COc1ccc2[nH]c3c(NCCN4CCCCC4)ncnc3c2c1` was tested. Which Potency did it give?
Answer: 12.6 µM (active)

Question: For `COc1ccccc1OCCCn1c(CCNC(=O)C2CCCCC2)nc2ccccc21`, which Potency is on record?
Answer: 0.708 µM (active)

Question: Which Potency does the source give for `O=C(NCCc1nc2ccccc2n1CCCCOc1ccccc1)C1CCCCC1` here?
Answer: 0.562 µM (active)

Question: Which Potency does the source give for `O=C(NCCc1nc2ccccc2n1CCOc1ccc2ccccc2c1)C1CCCCC1` here?
Answer: 3.55 µM (active)

Question: With `Cc1ccc(SCCC(=O)OCC(=O)Nc2ncc(Cl)cc2Cl)cc1` as the compound, how does the activity change, negative = inhibition read?
Answer: -19.6%

Question: How did the activity change, negative = inhibition turn out when `O=C(NC(=S)Nc1nc(-c2cccc3ccccc23)cs1)c1cc2ccccc2o1` was run?
Answer: -1.65%

Question: Which Potency does the source give for `CCC(C(=O)NC1CCCCC1)n1c(SCc2ccccc2F)nc2ccncc21` (stereo not drawn) here?
Answer: 4.47 µM (active)

Question: For `CCNc1nc(C#N)nc(N2CCOCC2)n1`, which Potency is on record?
Answer: 10 µM (active)

Question: Which activity change, negative = inhibition does the source give for `COc1cccc(CN2C(=O)c3ccccc3Sc3ccc(C(=O)NCCc4ccc(Cl)cc4)cc32)c1` here?
Answer: 5.18%

Question: Which Potency does the source give for `COc1cccc(C)c1NC(=O)C(OC(=O)CNC(=O)c1ccccc1)c1ccccc1` (stereo not drawn) here?
Answer: 25.1 µM (active)

Question: `CN(CCNC(=O)c1cc2c(=O)n(C)c3ccccc3c2n1C)Cc1ccccc1` was tested. Which activity change, negative = inhibition did it give?
Answer: -49.8%

Question: `O=C(NCc1nnc(-c2nc3ccccc3[nH]2)o1)C1CCCCC1` was tested. Which activity change, negative = inhibition did it give?
Answer: -3.39%

Question: How did the Potency turn out when `CCNc1nc(C#N)nc2c1ncn2-c1cc(F)cc(F)c1` was run?
Answer: 0.224 µM (active)

Question: For `Cc1oc(=O)c(NC(=O)c2ccccc2)cc1C(=O)c1ccccc1`, which activity change, negative = inhibition is on record?
Answer: -5.13%
